17 compounds from PubChem BioAssay can be followed below.

Test [1] concerns Plasmodium falciparum Sir2 (PF13_0152, Sir2A). Description: Plasmodium falciparum Sir2A binding compounds – biochemical, small-molecule microarray, 635 nm fluorescence, primary screen (AID 1098).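 Further: score merges spot fluorescence intensity with its signal-to-noise ratio.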 To be noted: fluorescence 635 nm, higher = more signal.
The nature of test [2]: probe aDKK1 binding to arrayed compounds – biochemical, biotinylated probe, 635/667 nm fluorescence, primary screen (AID 1099).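 Further: score merges 667nm spot fluorescence with signal to noise across triplicate slides; reference of the scale not given here.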 As to conditions: small-molecule microarray, higher = more signal.
Test [3] in a line: probe aCHRDL2 binding to arrayed compounds – biochemical, biotinylated probe, 635/667 nm fluorescence, primary screen (AID 1100). As to conditions: small-molecule microarray, higher = more signal.
The nature of test [4]: change in splice reporter luminescence, either direction, cell-based, HEK293, spliceosome inhibition project, primary screen (AID 1101).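 Further: HEK293 cells carrying a splicing-competent luciferase reporter gene; test concentration not given here.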 To be noted: HEK293 splicing luciferase reporter, 24 h, higher = more signal, called active from +8 up or from −8 down.
Test [5] has as its target Fibroblast growth factor 10 (Homo sapiens) (UniProt O15520). Description: compounds binding fibroblast growth factor 10 – biochemical, small-molecule microarray, 635 nm fluorescence, primary screen (AID 1102). To be noted: FGF10 binding, fluorescence 635 nm, higher = more signal.
Test [6] has as its system glycogen synthase kinase-3 (GSK3A per assay name; protocol says GSK3B). As to the kind of experiment: compounds binding glycogen synthase kinase-3 – biochemical, small-molecule microarray, 635 nm fluorescence, GSK3A, primary screen (AID 1103). Further: the record names both GSK3A and GSK3B. To be noted: fluorescence 635 nm, higher = more signal.
Test [7] deals with Epidermal growth factor receptor (Homo sapiens) (UniProt P00533). Description: compounds binding epidermal growth factor receptor – biochemical, small-molecule microarray, 635 nm fluorescence, primary screen (AID 1104).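 Further: score merges 667 nm emission intensity with spot signal to noise over triplicate slides.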 As to conditions: EGFR binding, higher = more signal.
The target of test [8] is Follistatin-related protein 3 (Homo sapiens) (UniProt O95633). As to the kind of experiment: compounds binding follistatin-related protein 3 – biochemical, small-molecule microarray, 635 nm fluorescence, primary screen (AID 1105).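 Further: score merges emission near 667 nm and signal to noise per printed spot across three slides.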 To be noted: FSTL3 binding, higher = more signal.
Test [9] deals with Dickkopf-related protein 1 (Homo sapiens) (UniProt O94907). As to the kind of experiment: small molecules binding DKK1 protein – biochemical, small-molecule microarray, 635 nm fluorescence scan, primary screen (AID 1106).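 Further: score merges emission near 667 nm with signal to noise over three replicate slides.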 To be noted: higher = more signal.
Test [10] deals with Inhibin beta A chain (activin A). As to the kind of experiment: small molecules binding activin A – biochemical, small-molecule microarray, 635 nm fluorescence scan, primary screen (AID 1107).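 Further: mouse activin A protein probed at 4.33 µg/mL on printed slides; score merges bound-protein fluorescence near 667 nm with spot signal-to-noise.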 To be noted: INHBA, higher = more signal.

Calls of active or inactive are those of the source.

Follistatin-related protein 3 (Homo sapiens), sequence (O95633 whole entry, looked up): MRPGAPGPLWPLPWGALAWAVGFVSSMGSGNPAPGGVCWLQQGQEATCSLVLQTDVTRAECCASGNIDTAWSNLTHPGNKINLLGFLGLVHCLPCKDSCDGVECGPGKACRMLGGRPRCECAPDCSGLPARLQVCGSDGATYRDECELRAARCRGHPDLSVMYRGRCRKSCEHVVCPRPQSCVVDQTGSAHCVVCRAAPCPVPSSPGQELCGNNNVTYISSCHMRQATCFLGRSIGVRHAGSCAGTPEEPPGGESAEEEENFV
Epidermal growth factor receptor (Homo sapiens), sequence (P00533 whole entry, looked up): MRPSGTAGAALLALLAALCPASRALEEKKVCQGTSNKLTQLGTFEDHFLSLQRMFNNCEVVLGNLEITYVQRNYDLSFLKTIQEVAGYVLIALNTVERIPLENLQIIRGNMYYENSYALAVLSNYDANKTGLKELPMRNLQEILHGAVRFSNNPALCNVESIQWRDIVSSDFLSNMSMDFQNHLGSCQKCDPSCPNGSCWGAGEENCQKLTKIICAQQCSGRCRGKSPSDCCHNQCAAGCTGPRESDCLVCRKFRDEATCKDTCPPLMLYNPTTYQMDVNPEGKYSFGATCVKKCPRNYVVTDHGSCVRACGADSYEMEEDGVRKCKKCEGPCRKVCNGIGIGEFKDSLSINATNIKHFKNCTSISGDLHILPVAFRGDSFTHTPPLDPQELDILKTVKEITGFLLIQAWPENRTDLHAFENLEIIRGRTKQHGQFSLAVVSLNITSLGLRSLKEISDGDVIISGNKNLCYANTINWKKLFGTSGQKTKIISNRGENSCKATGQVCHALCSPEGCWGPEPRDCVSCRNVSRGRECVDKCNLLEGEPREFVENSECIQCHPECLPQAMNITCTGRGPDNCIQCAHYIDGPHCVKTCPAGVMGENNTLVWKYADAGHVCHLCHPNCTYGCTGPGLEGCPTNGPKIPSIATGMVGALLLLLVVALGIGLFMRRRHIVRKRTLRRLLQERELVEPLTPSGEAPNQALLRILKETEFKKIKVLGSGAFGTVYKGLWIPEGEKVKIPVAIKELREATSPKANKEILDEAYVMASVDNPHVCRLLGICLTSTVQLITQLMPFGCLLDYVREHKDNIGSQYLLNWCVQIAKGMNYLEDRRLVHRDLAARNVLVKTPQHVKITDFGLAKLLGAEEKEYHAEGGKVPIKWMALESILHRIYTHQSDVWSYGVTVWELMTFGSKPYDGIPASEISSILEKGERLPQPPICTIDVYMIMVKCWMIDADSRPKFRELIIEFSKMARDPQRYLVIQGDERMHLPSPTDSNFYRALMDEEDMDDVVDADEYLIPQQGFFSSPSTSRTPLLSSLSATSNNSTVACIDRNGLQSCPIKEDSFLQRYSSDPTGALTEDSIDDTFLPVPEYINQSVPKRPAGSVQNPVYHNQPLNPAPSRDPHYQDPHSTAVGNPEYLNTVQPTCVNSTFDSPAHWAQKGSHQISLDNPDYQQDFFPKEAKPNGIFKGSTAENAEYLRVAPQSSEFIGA
Fibroblast growth factor 10 (Homo sapiens), sequence (O15520 whole entry, looked up): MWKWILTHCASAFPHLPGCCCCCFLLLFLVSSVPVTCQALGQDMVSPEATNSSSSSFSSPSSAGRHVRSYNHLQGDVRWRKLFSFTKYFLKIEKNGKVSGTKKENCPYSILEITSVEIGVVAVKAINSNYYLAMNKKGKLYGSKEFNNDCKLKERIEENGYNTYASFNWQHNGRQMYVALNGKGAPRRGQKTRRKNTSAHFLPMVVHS
Dickkopf-related protein 1 (Homo sapiens), sequence (O94907 whole entry, looked up): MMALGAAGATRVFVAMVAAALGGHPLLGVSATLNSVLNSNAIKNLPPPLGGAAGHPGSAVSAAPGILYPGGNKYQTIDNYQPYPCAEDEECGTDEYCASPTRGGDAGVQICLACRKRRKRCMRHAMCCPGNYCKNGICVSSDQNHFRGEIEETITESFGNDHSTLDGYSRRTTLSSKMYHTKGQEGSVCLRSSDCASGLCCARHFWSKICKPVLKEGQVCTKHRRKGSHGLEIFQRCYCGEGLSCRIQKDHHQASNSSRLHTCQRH

Turning to `C=CCC(OC(C)=O)[C@@H]1[C@@H](N(Cc2cc3ccccc3o2)C(=O)c2cccc3ccccc23)c2cc(OCCCO)ccc2N1C(=O)c1ccc(-c2ccccc2)cc1` (stereo not given in full), the composite z-score in test [1] is -0.424; in test [2], 0.365; in test [3], 0.531; in test [5], 0.0822; in test [6] it was -0.34; in test [7] it was -0.0077. Besides, the figures for the composite z-score in [8], in test [9] and in test [10] were 0.176, -0.0541 and 0.971, respectively. The z-score in test [4] was -1.82 (inactive).

Consider `CC(C)C[C@@H]1NC(=O)[C@@H]2C[C@H](C(=O)NCc3ccc(F)cc3)[C@H](c3cccc(OCCO)c3)N2C1=O`, for which the composite z-score is 1.52 in test [1]; -0.23 in test [2]; 0.0811 in [3]; 1.2 in test [5]; 0.615 in [6]; 0.284 in [7]. Further, the composite z-score in test [8] is 0.946; in test [9] it was 0.322; in test [10], -0.19. For the same compound, in test [4], the z-score is -0.177 (inactive).

`COC(=O)C(CC#Cc1ccc2c(c1)[C@]1(C(=O)N2)[C@H](C(=O)Nc2nc3ccccc3s2)[C@H]2C(=O)O[C@H](c3ccccc3)[C@H](c3ccccc3)N2[C@@H]1c1ccccc1OCCO)C(=O)OC`: the composite z-score was found to be 1.61 in test [1]; 0.473 in test [2]; 0.561 in test [3]; 0.904 in test [5]; 1.24 in test [6]; 0.282 in test [7]. Besides, the composite z-score in test [8] was 0.701; in [9], 0.193; in [10] it was 0.303. Moreover, the z-score in test [4] is 1.44 (inactive).

Regarding `COC(=O)[C@@]1(Cc2ccc(F)cc2)[C@H]2c3cc(C(=O)N4CCCC4)n(CCCNc4ncc(C(F)(F)F)cc4Cl)c3C[C@H]2CN1C(=O)c1ccccc1`, the composite z-score in test [1] was 0.913; in test [2], 1.43; in test [3] it was 1.05; in [5], 0.137; in [6], -0.548; in [7], 0.23. In addition, the composite z-score in [8] was -0.142; in test [9], -0.808; in test [10] it was 1.17. In addition, in [4], the z-score is -2.38 (inactive).

Regarding `CCCC#C[Si](O[C@H](CC)c1cn(Cc2cccc(Cl)c2)nn1)(C(C)C)C(C)C`, the composite z-score in test [1] is 0.377; in [2] it was -0.23; in test [3] it was -0.45; in test [5], 1.11; in test [6] it was 1.05; in test [7], 0.484. Further, the composite z-score in [8] is 0.566; in [9] it was 0.52; in test [10], -0.121. Besides, the z-score in test [4] was -1.01 (inactive).

Take `CCCC[C@@H]1C[C@H]1[C@@H](NC(=O)C(C)(C)C)c1ccc(C(F)(F)F)cc1`: the composite z-score was -0.0923 in test [1]; 0.767 in test [2]; 1.44 in [3]; -1.23 in test [5]; -0.266 in [6]; -1.76 in test [7]. In addition, the values for the composite z-score in test [8], in test [9] and in [10] were -1.63, -1.61 and 0.328, respectively. In addition, the z-score in test [4] is -2.95 (inactive).

For `NC(=O)NCC#Cc1ccc2c(c1)[C@]1(C(=O)N2)[C@H](C(=O)Nc2nc3ccccc3s2)[C@H]2C(=O)O[C@H](c3ccccc3)[C@H](c3ccccc3)N2[C@@H]1c1ccccc1OCCO`, the composite z-score in [1] was 1.23; in test [2], 1.83; in test [3], -0.202; in test [5] it was 1.27; in [6], 0.261; in test [7] it was 0.997. The composite z-score in test [8] is 1.02; in test [9] it was 1.44; in [10] it was 1.08. The z-score in [4] is -0.137 (inactive).

`C=C(CCCC)C(=O)CC[C@@H](OC(=O)c1ccccc1-c1ccccc1C(=O)O)c1ccc(OCCO)cc1`: the composite z-score in test [1] is 1.19; in test [2], -0.0379; in [3] it was 0.0075; in test [5], 0.969; in test [6], 0.585; in test [7] it was -0.181. In addition, the composite z-score in test [8] came out at 0.668; in test [9], 0.55; in [10], 1.42. For the same compound, in test [4], the z-score was 0.962 (inactive).

Consider `CC1(C)[C@@H]2CC(C(O)C3C=CC4C(=O)N(Cc5ccccc5)C(=O)C4N3n3cnnc3)=C[C@H]1C2` (stereo not given in full), for which the composite z-score in [1] was found to be 0.779; in test [2], 0.454; in [3], 0.355; in test [5] it was 0.801; in test [6] it was 1.28; in test [7], 0.0902. In addition, the composite z-score in test [8] was found to be 0.74; in [9], 0.0252; in [10] it was 1.2. Also, in test [4], the z-score is -0.0958 (inactive).

With `CO[C@H]1O[C@H](CO)[C@@H](OC(=O)Nc2ccccc2)[C@H](OC(=O)Nc2ccccc2)[C@@H]1OC(=O)Nc1ccccc1`, the composite z-score in test [1] was 1.48; in test [2] it was -0.136; in test [3], -0.103; in test [5], 1.44; in test [6] it was 1.3; in test [7], 1.12. The composite z-score stood at 1.11 in test [8], 0.439 in [9] and 0.0784 in test [10]. Moreover, the z-score in test [4] was -1.29 (inactive).

In the case of `[N-]=[N+]=NCc1ccccc1C[C@]1(C(N)=O)COC(c2ccc(OCCCO)cc2)=N1`, the composite z-score in [1] is 0.806; in test [2], 1.13; in [3], 1.36; in [5], 0.23; in [6] it was 0.812; in [7] it was -1.04. Moreover, the composite z-score in test [8] was -0.0511; in [9], -0.2; in test [10], 0.636. The z-score in test [4] is -1.52 (inactive).

With `COC(=O)[C@@]1(Cc2ccc(OC)cc2)[C@H]2c3cc(C(=O)N(C)C)n(CCc4ccccn4)c3C[C@H]2CN1C(=O)c1ccccc1`, the composite z-score in test [1] is 0.566; in test [2] it was 1.62; in test [3] it was 1.41; in [5], 0.286; in [6], -0.133; in test [7], -0.011. In addition, the composite z-score in [8] is 0.0285; in test [9], -0.586; in [10], 0.937. Also, in test [4], the z-score was 0.317 (inactive).

Regarding `COC(=O)[C@@]1(Cc2ccc(OC)cc2)[C@@H]2C(=CC(=O)[C@H]2CC(=O)C(=O)N2CCCC2)CN1C(=O)c1ccccc1`, the composite z-score is 0.108 in test [1]; 1.01 in test [2]; 0.918 in test [3]; -0.148 in [5]; -0.573 in [6]; 0.351 in [7]. Also, the composite z-score in test [8] was 0.0649; in test [9], -0.69; in test [10], 0.765. The z-score in test [4] is -2.47 (inactive).

As to `COCCOC(=O)N1C(=O)[C@@]2(c3cc(C#CC4(O)CCCCCC4)ccc31)[C@H](c1ccc(OCCO)cc1)N1[C@H](c3ccccc3)[C@H](c3ccccc3)OC(=O)[C@H]1[C@@H]2C(=O)N1CCN(c2ncccn2)CC1`, the composite z-score in test [1] is 1; in [2] it was -0.165; in test [3], 0.107; in [5], 1.11; in test [6], 1.28; in test [7], 0.334. Further, the figures for the composite z-score in test [8], in test [9] and in [10] were 1.06, 0.48 and 0.0414, respectively. For the same compound, the z-score in [4] is -0.201 (inactive).

For the compound `CCCCCN1CC=CC23O[C@@H]4C=CCCOC(=O)C4[C@H]2C(=O)N(CCCCCO)[C@@H]3C1=O` (stereo not given in full), the composite z-score in test [1] is -0.158; in test [2] it was -0.287; in test [3] it was 0.249; in [5], -0.8; in test [6] it was -0.299; in test [7] it was -1.16. Also, the composite z-score in test [8] was -1.15; in [9], -0.503; in test [10] it was 0.516. Also, the z-score in test [4] is -0.978 (inactive).

Take `C=CCNC(=O)[C@H]1[C@@H]2C(=O)O[C@@H](c3ccccc3)[C@@H](c3ccccc3)N2[C@@H](c2ccccc2OCCO)[C@]12C(=O)Nc1ccc(C#CCC(C(=O)OC)C(=O)OC)cc12`: the composite z-score in test [1] worked out at 0.797; in [2], 0.309; in test [3], 0.973; in test [5], 1.26; in [6], 1.33; in test [7], 1.15. Further, the composite z-score was found to be 1.37 in test [8], 1.23 in test [9] and 0.568 in test [10]. Besides, the z-score in [4] is -2.39 (inactive).

Take `CCOC(=O)C[C@H]1[C@H](OC(=O)c2ccc(C(=O)c3ccccc3)cc2)[C@@H](NC(=O)CC(C)C)c2cc(OCCCO)ccc2N1C(=O)c1ccc2ccccc2n1`: the composite z-score is 0.366 in [1]; -0.0449 in test [2]; -0.399 in test [3]; 0.811 in test [5]; 1.25 in test [6]; 0.373 in test [7]. For the same compound, the results for the composite z-score in test [8], in test [9] and in test [10] were 1.41, 1.09 and 0.241, respectively. The z-score in test [4] was -0.202 (inactive).
